Results on six molecules are retold here after PubChem BioAssay (NCATS).

In test [1] the target is Cytochrome P450 3A4 (Homo sapiens) (UniProt P08684). Briefly: qHTS Assay for Inhibitors and Substrates of Cytochrome P450 3A4 (AID 884). Note: nearly all actives have a fitted effect of over 50% in size. Note: potency is the fitted concentration of half-maximal effect. Summed up:
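20 nM human CYP3A4 with 25 uM Luciferin-PPXE (at KM) in 200 mM KPO4, preincubated 10 min with compound; NADPH regeneration started a 60 min RT reaction. Luciferin detected by luminescence, normalized to 57 uM ketoconazole as full inhibition.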
A general note: In qHTS, concentration-response curves come from the screen itself.

The nature of test [2]: MultiTox-Fluor Cytotoxicity Assay - LYMP1-001 - Live Cells (AID 947).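 Note: 0% = DMSO only and full inhibition = tetraoctylammonium bromide control.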
Test [3] is described as follows: Cell Viability - LYMP2-004 (AID 966).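 Note: plate controls were DMSO only for no effect and tetraoctylammonium bromide control for full effect; nearly all actives have a fitted effect of over 65% in size.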 In outline: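 Acute toxicity is scored as a concentration-dependent drop in intracellular ATP, quantified by luciferase luminescence, in human lymphoblastoid cells exposed to compound for 24 hr. AC50 derives from Hill-equation modelling.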
The nature of test [4]: Cell Viability - LYMP2-009 (AID 968).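 Note: series mostly up to about 92 µM; cells exposed to compound for 24 h at 37 °C; 0% = DMSO alone and the full-kill end = tetraoctylammonium bromide at 92 µM; nearly all actives have a fitted effect of over 55% in size.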
A short description of test [5]: Cell Viability - LYMP2-010 (AID 981).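 Note: cells exposed to compound for 24 hours at 37 °C; % is set by controls: 0 for no effect and ±100 for the full control effect; nearly all actives have a fitted effect of over 55% in size.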 Summed up: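 Acute toxicity is scored as a concentration-dependent loss of cellular ATP in human lymphoblastoid cells after 24 hr compound exposure in complete medium. Tetraoctylammonium bromide is the positive control.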
The nature of test [6]: Cell Viability - LYMP2-012 (AID 982).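 Note: cellular ATP by luciferase luminescence where a drop means cytotoxicity; cells exposed to compound for one day before reading; 0% = DMSO only and full loss = 92 µM tetraoctylammonium bromide; nearly all actives have a fitted effect of over 55% in size.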
In test [7] the target is Estrogen receptor (Homo sapiens) (UniProt P03372). Put plainly: qHTS assay for small molecule antagonists of estrogen receptor alpha signaling (AID 588513; active = well fitted curve in the direction sought with a large enough effect in the signal ratio, with a control signal flat, not every such curve was filed as active; the % refers to the signal ratio; note: % is set by controls: 0 for no effect and ±100 for the full control effect). In outline:
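Fluorescence from CCF4 substrate after 2 h at room temperature gave reporter activity; cells had been exposed to compound and 0.5nM 17-beta-estradiol for 18 h at 37 C. Hill-equation fitting yielded IC50 and maximal response.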

Test [8] shares this target. Put plainly: qHTS assay for small molecule agonists of estrogen receptor alpha signaling (AID 588514; calls by dose curve;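 note: 0% = vehicle only and 100% = reference agonist; nearly all actives have a fitted effect of over 70% in size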). Summed up: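 Reporter-gene assay. […] controls beta-lactamase in HEK 293 GripTite cells; after 18 hrs with compound, CCF4 substrate is added for 2 hrs and fluorescence is read.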
In test [9] the target is Glucocorticoid receptor (Homo sapiens) (UniProt P04150). Put plainly: qHTS assay for small molecule agonists of glucocorticoid receptor signaling (AID 588532; active = well fitted curve in the direction sought with a large enough effect in the signal ratio, with a control signal flat; the % refers to the signal ratio;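 note: 100% = dexamethasone at 0.1 µM and 0% = DMSO only wells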). Particulars: HeLa MMTV-bla, beta-lactamase ratio, agonist, 18 h; stronger effect = higher value; percent of dexamethasone control, DMSO zero. Summed up: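 MMTV-bla HeLa beta-lactamase reporter cells in 1% charcoal/dextran FBS medium, compounds up to 92 uM for 18 h at 37 C, CCF4 readout; normalized to 0.1 uM dexamethasone (100%), EC50 and efficacy from Hill fits.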

For test [10] the target is unchanged. Briefly: qHTS assay for small molecule antagonists of glucocorticoid receptor signaling (AID 588533; active = well fitted inhibition curve with a large enough effect in the signal ratio, with a control signal flat, not every such curve was filed as active; the % refers to the signal ratio;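 note: cells stimulated with 2 nM dexamethasone as agonist; % is set by controls: 0 for no effect and ±100 for the full control effect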). In outline: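 Antagonist-mode qHTS: compound titrations added to GRE-bla HeLa cells, then dexamethasone 2 nM final; 18 h, 37 C. CCF4 FRET fluorescence normalized to dexamethasone and DMSO; IC50 from Hill fit.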
For test [11], the target named is Peroxisome proliferator-activated receptor delta (Homo sapiens) (UniProt Q03181). Put plainly: qHTS assay for small molecule agonists of peroxisome proliferator-activated receptor delta signaling (AID 588534; calls by dose curve;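 note: 0% = DMSO basal wells and 100% = positive control agonist at 10 µM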). In outline: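 Reporter cells were plated and held 5 hrs at 37 C before compounds were added. After 18 hrs at 37 C, CCF4 dye was loaded for 2 hrs at RT and fluorescence measured.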

Test [12] addresses Peroxisome proliferator-activated receptor gamma (Homo sapiens) (UniProt P37231). Briefly: qHTS assay for small molecule agonists of peroxisome proliferator-activated receptor gamma signaling (AID 588536; active = well fitted curve in the direction sought with a large enough effect in the signal ratio, with a control signal flat, not every such curve was filed as active; the % refers to the signal ratio;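 note: 0% = DMSO basal wells and 100% = rosiglitazone at 2 µM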). In outline: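 HEK293 UAS-bla reporter line, 1% charcoal/dextran FBS; titration, 16 h, 37 C; CCF4 loading 2 h RT; fluorescence 460/530 nm. Normalized to rosiglitazone 2 uM = 100%, DMSO = 0%.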

The target of test [13] is Thyroid hormone receptor beta (Homo sapiens) (UniProt P10828). Put plainly: qHTS assay for small molecule antagonists of thyroid hormone receptor beta signaling (AID 588547; active = well fitted inhibition curve with a large enough effect in the signal ratio, with a control signal flat, not every such curve was filed as active; the % refers to the signal ratio;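 note: cells stimulated with 0.4 nM T3 agonist during compound exposure; series mostly up to about 77 µM; % is set by controls: 0 for no effect and ±100 for the full control effect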). The conditions noted are these: TR-UAS-bla HEK293, beta-lactamase ratio, antagonist mode, 18 h. Summed up: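 TR-UAS-bla GripTite HEK293 cells in 2% charcoal/dextran FBS medium; compounds 0.59 nM to 92 uM with T3 at 0.4nM final, 18 h at 37 C. Beta-lactamase read by CCF4 fluorescence (460/530 nm); Hill fits gave IC50 and efficacy.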

For test [14], the target named is Voltage-gated inwardly rectifying potassium channel KCNH2 (Homo sapiens) (UniProt Q12809). Briefly: qHTS Assay for Small Molecule Inhibitors of the Human hERG Channel Activity (AID 588834).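 Note: lower thallium flux fluorescence means stronger hERG block; nearly all actives have a fitted effect of over 50% in size.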 Note: potency is the fitted concentration of half-maximal effect. Summed up:
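hERG-BacMam U2OS, 2000 cells/well; 0.7X FluxOR loading 1 hr RT dark; cpd ~10 min 37 °C; stim buffer; FDSS fluorescence 2 min @ 1 s; AC50 Hill fit.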

Test [15] can be described thus: qHTS assay for small molecule activators of the p53 signaling pathway (AID 651743; active = well fitted activation curve with a large enough effect in the signal ratio, not every such curve was filed as active; the % refers to the signal ratio; note: series mostly up to about 92 µM; % of control where 0% means no effect). Particulars: HCT-116 p53RE-bla, beta-lactamase FRET ratio, 16 h; activation: stronger effect = higher value. In outline:
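HCT-116 p53RE-bla, 4,000 cells/well; 5 h settle; cpd/DMSO 16 h, 37 C; LiveBLAzer B/G 2 h RT; fluorescence intensity.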

Test [16] addresses Nuclear receptor ROR-gamma (Homo sapiens) (UniProt P51449). Briefly: qHTS assay for small molecule antagonists of the retinoid-related orphan receptor gamma (ROR-gamma) signaling pathway (AID 651802).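 Note: CHO cells with doxycycline-induced ROR-gamma expression; series mostly up to about 92 µM; % is set by controls: 0 for no effect and ±100 for the full control effect; nearly all actives have a fitted effect of over 60% in size.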 Summed up:
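Antagonism is scored as a fall in luminescence from a RORE-luciferase reporter in CHO cells expressing ROR under a TET-inducible promoter, measured 16hr after doxycycline induction in the presence of compound.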

The nature of test [17]: qHTS assay for small molecule antagonists of the retinoid-related orphan receptor gamma (ROR-gamma) signaling pathway - cell viability counter screen (AID 720652; active = well fitted curve in the direction sought with a large enough effect in the repeat runs; an effect the other way counts as inactive or inconclusive;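 note: CHO reporter cells with doxycycline-induced ROR-gamma expression; series mostly up to about 92 µM; compound exposure lasted 16 hr before ATP read; % is set by controls: 0 for no effect and ±100 for the full control effect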). In outline:
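Cytotoxicity is quantified via intracellular ATP (CellTiter-Glo luminescence) in doxycycline-induced CHO ROR response element-luciferase reporter cells treated with compound for 16 hr at 37 C, 5% CO2.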

Test [18] can be described thus: qHTS assay for small molecule activators of the human pregnane X receptor (PXR) signaling pathway (AID 720659; call rule not given here; note: 0% is about no effect).
For test [19], the target named is Thyroid hormone receptor beta (Homo sapiens) (UniProt P10828). Briefly: qHTS assay for small molecule agonists of thyroid hormone receptor beta signaling (AID 588545; calls by dose curve). In outline: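 Agonist-mode beta-lactamase reporter assay, HEK 293 cells, 2% charcoal/dextran FBS; cells plated 4 hrs, compound 18 hrs at 37 C, CCF4 2 hrs RT. Normalized to 10 nM T3 (100%) and DMSO (0%); Hill fit gives EC50, efficacy.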

Test [20] has as its target Nuclear receptor subfamily 1 group I member 2 (Rattus norvegicus) (UniProt Q9R1A7). Briefly: qHTS assay for small molecule activators of the rat pregnane X receptor (rPXR) signaling pathway (AID 651751; call rule not given here; note: 0% is about no effect). Particulars: rPXR reporter cells, luciferase (One-Glo), 24 h.

The structures appear in SMILES notation. Several values for one entry are separate records, joined by “and”; a condition that tells them apart may be missing. Equal entries are not always repeated. A number with no mark means an inactive call. Results filed as inconclusive are left out. Activity calls are given as the source filed them. Unless noted, calls come from the whole dose curve; as a rule, active = well fitted curve in the direction sought with a large enough effect; inconclusive = small, poorly fitted or top-dose-only effect, or another doubt; inactive = no such curve, though single readings can be large; an effect the other way counts as inactive or inconclusive.

Chain of Nuclear receptor subfamily 1 group I member 2 (Rattus norvegicus) (Q9R1A7 whole entry, looked up): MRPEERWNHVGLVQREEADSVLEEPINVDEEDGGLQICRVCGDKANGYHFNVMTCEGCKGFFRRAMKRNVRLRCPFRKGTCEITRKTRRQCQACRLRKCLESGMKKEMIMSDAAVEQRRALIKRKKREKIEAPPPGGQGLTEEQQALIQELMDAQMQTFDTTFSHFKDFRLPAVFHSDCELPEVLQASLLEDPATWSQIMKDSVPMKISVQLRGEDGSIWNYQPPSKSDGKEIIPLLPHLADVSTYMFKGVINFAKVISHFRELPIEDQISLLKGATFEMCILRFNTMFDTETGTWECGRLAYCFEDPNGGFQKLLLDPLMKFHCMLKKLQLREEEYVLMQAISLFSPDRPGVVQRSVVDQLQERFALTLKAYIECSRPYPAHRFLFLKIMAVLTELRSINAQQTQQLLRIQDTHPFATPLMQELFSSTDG
Chain of Voltage-gated inwardly rectifying potassium channel KCNH2 (Homo sapiens) (Q12809 whole entry, looked up): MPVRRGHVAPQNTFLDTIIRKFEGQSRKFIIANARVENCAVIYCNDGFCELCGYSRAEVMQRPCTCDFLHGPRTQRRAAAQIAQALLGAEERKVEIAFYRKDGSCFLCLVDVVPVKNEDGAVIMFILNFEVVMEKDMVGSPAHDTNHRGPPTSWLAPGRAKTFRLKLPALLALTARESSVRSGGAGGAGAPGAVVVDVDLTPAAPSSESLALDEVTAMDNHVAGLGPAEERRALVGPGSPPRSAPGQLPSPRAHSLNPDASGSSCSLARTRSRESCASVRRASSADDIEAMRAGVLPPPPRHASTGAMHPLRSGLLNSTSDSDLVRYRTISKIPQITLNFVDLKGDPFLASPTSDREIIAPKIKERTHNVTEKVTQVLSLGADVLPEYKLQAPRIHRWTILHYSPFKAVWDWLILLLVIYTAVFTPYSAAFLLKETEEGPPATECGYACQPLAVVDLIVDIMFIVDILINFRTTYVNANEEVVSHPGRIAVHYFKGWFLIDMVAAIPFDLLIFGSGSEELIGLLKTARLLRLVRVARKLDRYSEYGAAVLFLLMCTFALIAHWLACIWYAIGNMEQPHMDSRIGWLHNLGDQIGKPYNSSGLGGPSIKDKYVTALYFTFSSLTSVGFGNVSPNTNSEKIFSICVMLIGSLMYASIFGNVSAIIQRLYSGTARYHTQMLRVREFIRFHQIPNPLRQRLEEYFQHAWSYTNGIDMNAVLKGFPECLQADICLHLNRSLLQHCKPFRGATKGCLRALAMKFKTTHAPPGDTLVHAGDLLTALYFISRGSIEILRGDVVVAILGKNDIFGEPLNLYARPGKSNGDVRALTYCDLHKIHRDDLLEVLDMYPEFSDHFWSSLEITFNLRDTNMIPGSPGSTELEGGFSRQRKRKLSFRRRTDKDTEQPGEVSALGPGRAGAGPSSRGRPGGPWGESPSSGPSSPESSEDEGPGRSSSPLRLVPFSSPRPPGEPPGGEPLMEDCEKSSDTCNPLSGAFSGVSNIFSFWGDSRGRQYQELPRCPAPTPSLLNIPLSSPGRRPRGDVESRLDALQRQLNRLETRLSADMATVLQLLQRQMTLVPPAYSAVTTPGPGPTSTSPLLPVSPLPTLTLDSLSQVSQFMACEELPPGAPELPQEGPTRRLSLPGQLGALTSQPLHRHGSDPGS
Chain of Estrogen receptor (Homo sapiens) (P03372 whole entry, looked up): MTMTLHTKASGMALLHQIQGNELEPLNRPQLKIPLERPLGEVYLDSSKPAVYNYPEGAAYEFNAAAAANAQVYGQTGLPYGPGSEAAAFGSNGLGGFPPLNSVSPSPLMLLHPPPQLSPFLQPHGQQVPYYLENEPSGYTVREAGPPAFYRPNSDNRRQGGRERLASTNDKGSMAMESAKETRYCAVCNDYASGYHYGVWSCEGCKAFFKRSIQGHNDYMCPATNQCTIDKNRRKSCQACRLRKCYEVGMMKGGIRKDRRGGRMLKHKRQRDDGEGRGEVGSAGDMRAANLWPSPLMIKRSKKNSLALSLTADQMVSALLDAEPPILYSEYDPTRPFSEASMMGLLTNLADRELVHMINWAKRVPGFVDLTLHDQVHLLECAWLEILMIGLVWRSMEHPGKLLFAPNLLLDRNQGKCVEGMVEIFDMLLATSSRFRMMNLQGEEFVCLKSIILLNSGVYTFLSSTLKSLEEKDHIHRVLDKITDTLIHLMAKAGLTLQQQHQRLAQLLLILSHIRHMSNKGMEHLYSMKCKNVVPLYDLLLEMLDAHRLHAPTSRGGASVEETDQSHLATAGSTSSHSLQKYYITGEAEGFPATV
Chain of Glucocorticoid receptor (Homo sapiens) (P04150 whole entry, looked up): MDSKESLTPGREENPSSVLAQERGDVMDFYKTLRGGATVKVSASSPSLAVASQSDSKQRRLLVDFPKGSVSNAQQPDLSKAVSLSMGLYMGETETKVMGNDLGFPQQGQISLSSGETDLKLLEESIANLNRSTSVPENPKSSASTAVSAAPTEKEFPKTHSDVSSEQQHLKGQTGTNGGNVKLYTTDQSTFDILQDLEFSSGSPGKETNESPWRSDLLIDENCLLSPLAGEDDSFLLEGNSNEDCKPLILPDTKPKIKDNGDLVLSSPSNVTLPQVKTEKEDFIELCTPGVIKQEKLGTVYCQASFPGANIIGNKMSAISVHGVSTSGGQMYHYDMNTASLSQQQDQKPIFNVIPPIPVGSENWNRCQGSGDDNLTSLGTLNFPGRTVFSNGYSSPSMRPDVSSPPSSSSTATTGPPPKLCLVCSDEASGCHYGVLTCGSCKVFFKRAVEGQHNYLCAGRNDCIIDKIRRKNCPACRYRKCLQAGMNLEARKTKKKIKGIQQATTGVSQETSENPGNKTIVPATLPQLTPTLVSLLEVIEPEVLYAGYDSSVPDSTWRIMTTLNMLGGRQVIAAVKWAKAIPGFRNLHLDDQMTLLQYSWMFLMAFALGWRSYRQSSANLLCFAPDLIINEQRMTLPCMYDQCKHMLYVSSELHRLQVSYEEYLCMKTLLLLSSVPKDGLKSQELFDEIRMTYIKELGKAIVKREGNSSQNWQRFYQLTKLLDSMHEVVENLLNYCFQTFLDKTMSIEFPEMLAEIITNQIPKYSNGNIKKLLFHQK
Chain of Cytochrome P450 3A4 (Homo sapiens) (P08684 whole entry, looked up): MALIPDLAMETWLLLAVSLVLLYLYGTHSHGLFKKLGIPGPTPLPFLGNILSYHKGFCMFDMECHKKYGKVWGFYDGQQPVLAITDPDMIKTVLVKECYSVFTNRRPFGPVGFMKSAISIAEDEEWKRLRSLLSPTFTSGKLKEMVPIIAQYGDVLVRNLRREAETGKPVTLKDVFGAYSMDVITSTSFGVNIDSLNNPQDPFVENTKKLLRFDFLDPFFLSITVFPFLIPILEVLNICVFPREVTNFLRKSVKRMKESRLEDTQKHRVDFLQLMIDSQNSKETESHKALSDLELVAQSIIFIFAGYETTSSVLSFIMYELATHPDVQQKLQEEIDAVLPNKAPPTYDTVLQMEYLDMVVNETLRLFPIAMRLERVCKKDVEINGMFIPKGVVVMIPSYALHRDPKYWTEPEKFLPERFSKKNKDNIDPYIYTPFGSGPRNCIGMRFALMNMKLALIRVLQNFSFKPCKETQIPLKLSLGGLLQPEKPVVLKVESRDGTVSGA
Chain of Peroxisome proliferator-activated receptor gamma (Homo sapiens) (P37231 whole entry, looked up): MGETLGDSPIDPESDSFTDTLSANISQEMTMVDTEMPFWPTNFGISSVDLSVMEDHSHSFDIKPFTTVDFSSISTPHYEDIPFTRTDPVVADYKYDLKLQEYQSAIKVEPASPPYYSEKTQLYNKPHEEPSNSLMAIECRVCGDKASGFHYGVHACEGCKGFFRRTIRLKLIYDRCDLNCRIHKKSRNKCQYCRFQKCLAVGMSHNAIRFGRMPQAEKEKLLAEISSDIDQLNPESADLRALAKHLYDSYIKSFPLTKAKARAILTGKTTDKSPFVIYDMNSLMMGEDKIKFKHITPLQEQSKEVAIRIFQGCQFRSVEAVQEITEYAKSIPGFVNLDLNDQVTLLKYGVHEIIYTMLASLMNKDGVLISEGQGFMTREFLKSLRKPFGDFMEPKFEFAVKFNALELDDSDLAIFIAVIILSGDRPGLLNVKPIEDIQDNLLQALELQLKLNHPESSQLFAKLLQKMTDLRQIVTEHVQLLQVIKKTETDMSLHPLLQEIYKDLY
Chain of Nuclear receptor ROR-gamma (Homo sapiens) (P51449 whole entry, looked up): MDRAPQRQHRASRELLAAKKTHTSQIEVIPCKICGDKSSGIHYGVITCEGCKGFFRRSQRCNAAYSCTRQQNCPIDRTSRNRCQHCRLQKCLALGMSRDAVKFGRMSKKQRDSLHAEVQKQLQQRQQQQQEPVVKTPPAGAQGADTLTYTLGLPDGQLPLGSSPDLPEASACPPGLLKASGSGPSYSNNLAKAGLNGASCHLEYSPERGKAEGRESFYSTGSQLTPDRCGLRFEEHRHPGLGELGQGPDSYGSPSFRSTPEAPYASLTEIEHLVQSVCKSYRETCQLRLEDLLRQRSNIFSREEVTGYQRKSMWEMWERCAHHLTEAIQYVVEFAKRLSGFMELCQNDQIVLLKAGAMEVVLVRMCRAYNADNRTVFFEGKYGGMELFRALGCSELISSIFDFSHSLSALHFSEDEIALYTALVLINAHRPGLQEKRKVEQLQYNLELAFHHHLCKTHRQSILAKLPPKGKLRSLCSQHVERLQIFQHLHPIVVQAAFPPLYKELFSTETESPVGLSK
Chain of Thyroid hormone receptor beta (Homo sapiens) (P10828 whole entry, looked up): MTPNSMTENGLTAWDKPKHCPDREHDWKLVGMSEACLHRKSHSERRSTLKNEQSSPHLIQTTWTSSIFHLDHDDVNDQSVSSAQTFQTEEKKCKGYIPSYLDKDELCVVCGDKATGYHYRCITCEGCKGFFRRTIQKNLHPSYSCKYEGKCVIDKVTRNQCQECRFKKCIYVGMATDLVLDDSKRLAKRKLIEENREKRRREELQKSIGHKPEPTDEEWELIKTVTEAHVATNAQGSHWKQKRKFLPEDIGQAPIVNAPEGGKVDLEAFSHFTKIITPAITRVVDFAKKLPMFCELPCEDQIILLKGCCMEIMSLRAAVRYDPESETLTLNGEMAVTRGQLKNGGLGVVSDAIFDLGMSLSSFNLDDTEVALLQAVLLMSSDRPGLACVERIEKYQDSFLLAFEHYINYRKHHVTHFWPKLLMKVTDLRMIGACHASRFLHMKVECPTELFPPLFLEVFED

For the molecule `OCC(Br)CBr` (stereo unspecified), the Potency entry in test [1], in test [2], in test [3], in test [4], in test [5] and in test [6] was “inactive” in each case. For the same molecule, the Potency entry in test [7], in test [8], in test [10], in [14], in test [16] and in test [17] was “inactive” each time. Besides, the activation is 4.78% in [9] and 1.53% in [15]. Further, the outcome in test [11], in test [12] and in test [18] was inactive. Moreover, the activity change % (negative = inhibition) in test [13] is 1.09%.

As to `O=C=NC1CCCCC1`, the Potency result in test [2], in test [3], in test [4], in test [5], in test [6] and in [7] was “inactive” throughout. In addition, the Potency entry in [8], in test [10], in test [14], in test [16] and in [17] was “inactive” each time. Moreover, the activation in test [9] was 10.3%; in test [15], -1.8% and -1.61%. Besides, the molecule was classed as inactive in test [11], in test [12], in [19] and in [18]. In [13], the activity change % (negative = inhibition) was -8.25% and 2.05%.

In the case of `N#CCCCl`, the Potency result in [1], in test [2], in test [3], in test [4], in test [5] and in [6] was “inactive” throughout. Moreover, the Potency entry in test [10], in test [14], in [16] and in [17] was “inactive” each time. In addition, the activation in [9] was -5% and -0.386%; in [15], -0.742% and -1.01%. Besides, the molecule was called inactive in test [19] and in test [18]. Besides, in test [13], the activity change % (negative = inhibition) is -2.7% and 7.92%. Also, the max response in test [20] was -4.29% and -2.84%.

In the case of `Clc1nc(Cl)nc(Cl)n1`, the Potency entry in [1], in test [2], in [3], in [4], in test [5] and in test [6] was “inactive” throughout. Moreover, the Potency result in test [7], in test [8], in test [10], in test [14], in [16] and in [17] was “inactive” in each case. Further, the activation in test [9] was 2.08% and -5.01%; in [15] it was -4.73% and -1.27%. Further, the molecule was called inactive in test [11], in test [12] and in [19]. Further, in [13], the activity change % (negative = inhibition) was -1.04%. Further, the max response in test [20] was -1.06% and -1.98%.

Take `CCOP(=S)(OCC)Oc1ccc([N+](=O)[O-])cc1`: the Potency is 10 µM (active) and 5.01 µM (active) in test [1]; 35.5 µM (active) in [14]. Further, the Potency entry in test [2], in test [3], in [4], in [5], in test [6] and in test [10] was “inactive” each time. The Potency result in test [16] and in test [17] was “inactive” in each case. Besides, the activation in test [9] is 1.36% and 0.403% and 5.24%; in test [15], -1.79% and -1.31% and 2.7%. The result in test [11], in test [12] and in test [19] was inactive. Further, in test [13], the activity change % (negative = inhibition) is 9.15% and -8.55%.

Regarding `Nc1c(Cl)c(Cl)nc(C(=O)O)c1Cl`, the Potency entry in test [1], in [2], in [3], in [4], in [5] and in [6] was “inactive” in each case. Besides, the Potency entry in [7], in test [10], in test [14], in test [16] and in test [17] was “inactive” in each case. In addition, the activation in test [9] was -2.38% and -16.4% and -2.51%; in [15] it was -3.11% and -9.55% and -6.83%. In addition, the outcome in [11], in test [12], in [19] and in test [18] was inactive. The activity change % (negative = inhibition) in test [13] was -17.9% and -15% and -2.55%. The max response in test [20] was -1% and -3.34% and -1.89%.
